Values joined by “and” are separate entries in the source; they are usually repeats but may differ in a detail not shown here. Identical values can stand only once. About 83,000 compounds went through this panel and 20% of them were active in at least one assay; those are over-represented in the sample as a whole.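 How to read the values: 0–100, growth inhibition (40 = 60% inhibited); 0, no net growth; -100 to 0, cell death (-40 = 40% of starting cells died; -100 = all dead).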 A number with no mark means an inactive call. Active and inactive are the calls of the source. The calls were made as follows: active = growth percent below 10; inactive = the rest.

Test systems include NCI-H23 lung; NCI-H226 lung; NCI-H322M lung; HOP-62 NSCLC; NCI-H460 lung; HOP-92 NSCLC; A549/ATCC NSCLC; 786-0 renal; COLO 205 colon; DU-145 prostate; K-562 leukemia; MALME-3M melanoma; MDA-MB-231 breast; RXF 393 renal; SF-268 CNS; SF-295 CNS; SF-539 CNS; UACC-257 melanoma; M14 melanoma.
What all share (assay): NCI-60 one-dose screen, 48 h (100 = growth as untreated, 0 = no growth, -100 = all killed)
What all share (settings): 10 µM unless noted

On to `Cc1nn(-c2ccccc2)c2nc(C)n(CC(=O)N/N=C/c3cccc([N+](=O)[O-])c3)c(=O)c12`, for which the growth with NCI-H23 lung is 102%; in the test with NCI-H226 lung, 100%; in the test with NCI-H322M lung it was 98.1%; in the test on HOP-62 NSCLC, 96.1%; with NCI-H460 lung, 106%; in the test with HOP-92 NSCLC, 91.9%. Besides, the growth in the test on A549/ATCC NSCLC is 91.9%; with 786-0 renal, 84%; with COLO 205 colon, 120%; in the test on DU-145 prostate it was 105%; in the test with K-562 leukemia it was 91%; in the test on MALME-3M melanoma, 99%. The growth is 78.5% in the test with MDA-MB-231 breast; 84.2% in the test with RXF 393 renal; 96.5% in the test on SF-268 CNS; 101% with SF-295 CNS; 95.3% in the test on SF-539 CNS; 101% with UACC-257 melanoma. Also, the growth in the test with M14 melanoma was 107%.
For `S=C(NCCc1ccccc1)Nc1ccc(OCc2nc3ccc(Cl)cc3[nH]2)cc1`, the growth with NCI-H23 lung was 28.6%; with NCI-H226 lung, 67.1%; in the test with NCI-H322M lung, 57.5%; with HOP-62 NSCLC, 49.7%; with NCI-H460 lung, 10.8%; in the test on HOP-92 NSCLC it was 14.4%. The growth is 51.2% in the test on A549/ATCC NSCLC; 29% in the test on 786-0 renal; 43.6% in the test on COLO 205 colon; 37.3% with DU-145 prostate; 10.1% with K-562 leukemia; 56.5% in the test with MALME-3M melanoma. For the same molecule, the growth was 9.6% (active) with MDA-MB-231 breast; -12.6% (active) in the test with RXF 393 renal; 52.8% in the test with SF-268 CNS; 60.4% in the test with SF-295 CNS; 17.8% with SF-539 CNS; 74.1% in the test on UACC-257 melanoma. Moreover, the growth in the test with M14 melanoma was 46.7%.
As to `Clc1ccc(-c2nc3ccc(-c4nnc(SCc5ccccc5)o4)cc3[nH]2)cc1`, the growth in the test with NCI-H23 lung was 18.3%; with NCI-H226 lung, 40.3%; in the test with NCI-H322M lung it was 27.6%; in the test with HOP-62 NSCLC it was 9.18% (active); with NCI-H460 lung, 41.4%; with HOP-92 NSCLC, 48%. Besides, the growth in the test on A549/ATCC NSCLC is 34.9%; in the test on 786-0 renal, 24.6%; with COLO 205 colon it was 55.3%; in the test on DU-145 prostate, 54.9%; with K-562 leukemia it was 36.7%; with MALME-3M melanoma, 29.4%. Besides, the growth in the test on MDA-MB-231 breast was -11.9% (active); in the test on RXF 393 renal, -4.87% (active); in the test with SF-268 CNS it was 60%; in the test on SF-295 CNS it was -73.4% (active); with SF-539 CNS it was -28% (active); in the test with UACC-257 melanoma, 62.2%. In the test with M14 melanoma, the growth is 67.9%.
For `CC(C)(C)C(=O)c1c2c(c3ccc4c5ccccc5ccc4n13)C(=O)c1ccccc1C2=O`, the growth in the test on NCI-H23 lung is 73.5%; with NCI-H226 lung it was 73.1%; with NCI-H322M lung, 97.5%; in the test on HOP-62 NSCLC, 84.6%; in the test on NCI-H460 lung it was 55.9%; with HOP-92 NSCLC, 104%. In addition, the growth with A549/ATCC NSCLC is 84.9%; in the test with 786-0 renal, 109%; in the test with COLO 205 colon, 102%; in the test with DU-145 prostate, 95.6%; in the test on K-562 leukemia it was 103%; with MALME-3M melanoma, 9.73% (active). The growth in the test with MDA-MB-231 breast is 85.7%; in the test with RXF 393 renal, 105%; in the test with SF-268 CNS it was 101%; in the test on SF-295 CNS it was 99.6%; in the test with SF-539 CNS it was 87.2%; with UACC-257 melanoma it was 105%. Moreover, in the test with M14 melanoma, the growth is 71.3%.
Turning to `NC1(c2ccc(-c3ccc4ncnc(NCc5ccccc5)c4c3)cn2)COC1`, the growth in the test on NCI-H23 lung is 108% and 105%; in the test with NCI-H226 lung it was 103% and 111%; in the test with NCI-H322M lung it was 109% and 97%; in the test with HOP-62 NSCLC it was 118% and 112%; in the test on NCI-H460 lung, 106% and 112%; in the test on HOP-92 NSCLC it was 112% and 120%. Besides, the growth in the test on A549/ATCC NSCLC was 111% and 109%; with 786-0 renal, 115% and 104%; in the test on COLO 205 colon it was 112% and 126%; in the test on DU-145 prostate, 105% and 97.7%; in the test with K-562 leukemia, 114% and 100%; in the test on MALME-3M melanoma, 106%. Besides, the growth was 105% and 106% in the test on MDA-MB-231 breast; 103% and 101% in the test on RXF 393 renal; 111% and 113% in the test with SF-268 CNS; 102% and 101% in the test with SF-295 CNS; 101% and 104% in the test with SF-539 CNS; 120% and 109% in the test on UACC-257 melanoma. Moreover, the growth in the test with M14 melanoma was 134% and 114%.
In the case of `CCCn1c(NC(=O)c2cccc(C(N)=O)c2)nc2ccc(CN3CCCCC3)cc21`, the growth in the test with NCI-H23 lung is 89.8%; in the test with NCI-H226 lung, 102%; with NCI-H322M lung, 82%; with HOP-62 NSCLC, 105%; in the test on NCI-H460 lung, 81.9%; with HOP-92 NSCLC it was 84.4%. For the same molecule, the growth was 99.8% in the test on A549/ATCC NSCLC; 12% in the test with 786-0 renal; 97.4% in the test with COLO 205 colon; 87.1% in the test on DU-145 prostate; 85.8% in the test on K-562 leukemia; 92.4% in the test on MALME-3M melanoma. The growth in the test with MDA-MB-231 breast was 126%; in the test with RXF 393 renal, 46.4%; in the test with SF-268 CNS it was 107%; in the test on SF-295 CNS, 106%; in the test on SF-539 CNS, 106%; in the test with UACC-257 melanoma, 121%.
As for `O=S(=O)(c1nc(-c2ccc(Br)cc2)oc1-c1ccc(Cl)cc1)N1CCCC(O)C1` (stereo unspecified), the growth in the test with NCI-H23 lung was 47.3%; in the test with NCI-H226 lung, 60.4%; with NCI-H322M lung, 78.3%; with HOP-62 NSCLC it was 102%; in the test on NCI-H460 lung, 34.1%; with HOP-92 NSCLC it was -14.5% (active). Further, the growth in the test on A549/ATCC NSCLC was 47.6%; in the test with 786-0 renal it was 58.9%; with COLO 205 colon, 81%; in the test on DU-145 prostate, 72.6%; with K-562 leukemia, 33.8%; in the test on MALME-3M melanoma, 74.8%. The growth was 60% with MDA-MB-231 breast; 51.3% in the test with RXF 393 renal; 63% in the test with SF-268 CNS; 58.1% with SF-295 CNS; 84.5% in the test with SF-539 CNS; 80.3% in the test on UACC-257 melanoma. Further, the growth in the test on M14 melanoma was 69.7%.
Consider `COc1c2c(c(Br)c3c1C(CCc1ccccc1)N(C)CC3)OCO2` (stereo unspecified), for which the growth in the test with NCI-H23 lung is 16.4%; in the test on NCI-H226 lung it was 51.7%; with NCI-H322M lung, 38.5%; in the test on HOP-62 NSCLC it was 68.2%; in the test with NCI-H460 lung, 23.5%; in the test with HOP-92 NSCLC it was 22.6%. Also, the growth in the test on A549/ATCC NSCLC is 45.9%; in the test with 786-0 renal, 47.6%; with COLO 205 colon, 29.6%; in the test on DU-145 prostate, 56.7%; with K-562 leukemia, 28.1%; with MALME-3M melanoma, 63.7%. In addition, the growth in the test with MDA-MB-231 breast is 39.9%; in the test with RXF 393 renal, 72.9%; in the test with SF-268 CNS it was 45.7%; with SF-295 CNS it was 40.6%; with SF-539 CNS, -8.69% (active); with UACC-257 melanoma it was 64.9%. Besides, in the test with M14 melanoma, the growth was 29%.
